This note sets out measurements from PubChem BioAssay (EPA / NIEHS).

“And” between values parts separate entries of the source, which are not always exact repeats. Identical values can stand only once. Results filed as inconclusive are left out. The source made the active and inactive calls. Rule for the calls: active = hit-call score of the fitted dose curve at least 0.9, where 1 is the maximum; inconclusive = response in the unintended direction; inactive = score below 0.9.

Assay [1] concerns the target rat Serotonin, 5-Hydroxytryptamine Receptor 1 (5HT1), Non-Selective Binding, Htr1a (gene 24473) (UniProt P19327). Kind of assay: NVS_GPCR_r5HT1_NonSelective: NovaScreen (NVS) G Protein-Coupled Receptor Assay for rat Serotonin, 5-Hydroxytryptamine Receptor 1 (5HT1), Non-Selective Binding (AID 2283286). An outline of the steps:
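Binding of a radioligand to rat cortex membranes is read by filtration and scintillation counting after 1 h. Compounds were screened at 25 uM in duplicate. Actives were then titrated to a top of 50 uM. DMSO is the baseline.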

The target in assay [2] is rat Adrenergic, Alpha 1, Non-selective Receptor (Adra1), Adra1a (gene 29412) (UniProt P43140). Kind of assay: NVS_GPCR_rAdra1_NonSelective: NovaScreen (NVS) G Protein-Coupled Receptor Assay for rat Adrenergic, Alpha 1, Non-selective Receptor (Adra1) (AID 2283289). Put shortly: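 Chemicals first screened in duplicate at 25 uM, then actives tested in concentration series up to 50 uM. Binding measured as displacement of radioligand from rat forebrain membrane receptors, 1 h, filtration with scintillation readout; DMSO baseline.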

The target of assay [3] is human Purinergic Receptor P2Y, P2RY1 (gene 5028) (UniProt P47900). Put plainly: NVS_GPCR_hPY2: NovaScreen (NVS) G Protein-Coupled Receptor Assay for human Purinergic Receptor P2Y (AID 2283281). Put shortly: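 Filtration scintillation readout of radioligand displacement on U937 extract, measured 1 h post-dosing. Single 25 uM duplicate screen, then singleton concentration series to 50 uM for chemicals passing threshold; DMSO as baseline.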

Assay [4] concerns the target human Thromboxane A2 Receptor (TXA2), TBXA2R (gene 6915) (UniProt P21731). Kind of assay: NVS_GPCR_hTXA2: NovaScreen (NVS) G Protein-Coupled Receptor Assay for human Thromboxane A2 Receptor (TXA2) (AID 2283282).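 Note: actives reduce bound radioligand signal relative to DMSO baseline.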 An outline of the steps: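 Filter scintillation counting of bound radioligand, human platelet protein, 1 h exposure. Single-concentration duplicates (25 uM) first, concentration-response follow-up for actives. Binding loss scored against DMSO baseline.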

Assay [5] has as its target human Opioid Receptor Mu (Opiate Mu), OPRM1 (gene 4988) (UniProt P35372). Put plainly: NVS_GPCR_hOpiate_mu: NovaScreen (NVS) G Protein-Coupled Receptor Assay for human Opioid Receptor Mu (Opiate Mu) (AID 2283290).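 Note: hits lower bound tracer signal versus DMSO meaning displacement of the ligand.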 Put shortly:
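Here, radioligand binding to CHO-extracted receptor was measured after 2.5 h using filter-based scintillation detection. Initial single-concentration screening used 25 uM in duplicate with plate controls; confirmed actives went to concentration-response testing.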

Assay [6] addresses human Opioid Receptor Delta 1 (Opiate D1), OPRD1 (gene 4985) (UniProt P41143). Put plainly: NVS_GPCR_hOpiate_D1: NovaScreen (NVS) G Protein-Coupled Receptor Assay for human Opioid Receptor Delta 1 (Opiate D1) (AID 2283280). Put shortly: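 Membrane preparations from CHO cells bearing the human receptor were incubated 1 h with test chemical, and bound radioligand was counted after filtration. Actives from 25 uM duplicate screening were retested in concentration-response.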

For assay [7], the target named is human Orphanin, Opioid Related Nociceptin Receptor 1 (ORL1), OPRL1 (gene 4987) (UniProt P41146). Kind of assay: NVS_GPCR_hORL1: NovaScreen (NVS) G Protein-Coupled Receptor Assay for human Orphanin, Opioid Related Nociceptin Receptor 1 (ORL1) (AID 2283283). Put shortly: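 Cell-free binding using HEK293-derived receptor protein: radioligand displacement measured by filter scintillation 1 hour after dosing. Primary testing at 25 uM in duplicate, followed by singleton concentration series up to 50 uM; DMSO served as negative control.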

For assay [8], the target named is mouse Cholecystokinin, CCK1 Receptor (CCKA), Cckar (gene 12425) (UniProt O08786). Kind of assay: NVS_GPCR_mCCKAPeripheral: NovaScreen (NVS) G Protein-Coupled Receptor Assay for mouse Cholecystokinin, CCK1 Receptor (CCKA) (AID 2283285). An outline of the steps: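 Chemicals were first screened in duplicate at 25 uM, with those meeting threshold (e.g., 30% inhibition) retested in singleton concentration series to 50 uM maximum. Binding of radioligand to mouse pancreatic membranes was read after 2 h by filtration and scintillation counting.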

Assay [9] has as its system rabbit Platelet Activating Factor Receptor (PAF), gene 100354046. Put plainly: NVS_GPCR_rabPAF: NovaScreen (NVS) G Protein-Coupled Receptor Assay for rabbit Platelet Activating Factor Receptor (PAF) (AID 2283287). Put shortly: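 Rabbit platelet membrane preparation; radioligand displacement read by filter-based scintillation counting 1 h after dosing, loss of signal versus DMSO. Primary screen in duplicate at 25 uM, actives followed up in concentration series.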

For assay [10], the target named is guinea pig Bradykinin Receptor B2 (BK2), BDKRB2 (gene 100135486) (UniProt O70526). Put plainly: NVS_GPCR_gBK2: NovaScreen (NVS) G Protein-Coupled Receptor Assay for guinea pig Bradykinin Receptor B2 (BK2) (AID 2283292). An outline of the steps: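 Guinea pig ileum membrane preparation incubated 1 h with radioligand and test chemical; bound counts measured after filtration. Primary duplicate screening at 25 uM, then singleton concentration series with a 50 uM top dose; DMSO as baseline.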

For assay [11], the target named is mouse Cholecystokinin, CCK2 Receptor (CCKB), Cckbr (gene 12426) (UniProt P56481). Kind of assay: NVS_GPCR_mCKKBCentral: NovaScreen (NVS) G Protein-Coupled Receptor Assay for mouse Cholecystokinin, CCK2 Receptor (CCKB) (AID 2283293). An outline of the steps:
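Mouse forebrain membrane preparation incubated 2 h with chemical and radioligand; bound radioactivity counted after filtration. Single-concentration duplicate screen at 25 uM, then concentration series to 50 uM max for hits, DMSO as baseline.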

Assay [12] concerns the target guinea pig Serotonin, 5-Hydroxytryptamine Receptor 4 (5HT4), HTR4 (gene 100135548) (UniProt O70528). Put plainly: NVS_GPCR_g5HT4: NovaScreen (NVS) G Protein-Coupled Receptor Assay for guinea pig Serotonin, 5-Hydroxytryptamine Receptor 4 (5HT4) (AID 2283294). An outline of the steps:
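Compounds first screened in duplicate at 25 uM, actives followed up in concentration series. Binding measured as displacement of specific radioligand from guinea pig striatal membranes, 1 h, filter-based scintillation read-out versus DMSO baseline.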

In assay [13] the target is rat Serotonin, 5-Hydroxytryptamine Receptor (5HT), Non-Selective Binding, Htr1a (gene 24473) (UniProt P19327). Put plainly: NVS_GPCR_r5HT_NonSelective: NovaScreen (NVS) G Protein-Coupled Receptor Assay for rat Serotonin, 5-Hydroxytryptamine Receptor (5HT), Non-Selective Binding (AID 2283295). Put shortly:
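Rat cortex membrane preparation incubated 1 h with radioligand and test chemical; bound radioactivity counted after filtration. Screening began in duplicate at 25 uM with concentration-series follow-up; fitting relative to DMSO.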

Assay [14] addresses rat Adrenergic, Alpha 1A Receptor (Adra1A), Adra1a (gene 29412) (UniProt P43140). Put plainly: NVS_GPCR_rAdra1A: NovaScreen (NVS) G Protein-Coupled Receptor Assay for rat Adrenergic, Alpha 1A Receptor (Adra1A) (AID 2283296). Put shortly:
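Filter radiodetection after 1 h competitive binding on CEC-pretreated rat cortical membranes. Duplicate single-point screening at 25 uM; active chemicals retested across concentration series.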

The test system of assay [15] is rat Adrenergic, Alpha 1B Receptor (Adra1B), gene 24173. Put plainly: NVS_GPCR_rAdra1B: NovaScreen (NVS) G Protein-Coupled Receptor Assay for rat Adrenergic, Alpha 1B Receptor (Adra1B) (AID 2283297). An outline of the steps: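 Filter-binding radioligand competition on membranes from rat liver, read after 1 h by scintillation counting. Single-concentration duplicate screen at 25 uM, followed by concentration-response on actives, normalised to DMSO.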

In assay [16] the target is rat Adrenergic Receptor, Beta (Adrb), Non-selective Binding, Adrb1 (gene 24925) (UniProt P18090). Put plainly: NVS_GPCR_rAdrb_NonSelective: NovaScreen (NVS) G Protein-Coupled Receptor Assay for rat Adrenergic Receptor, Beta (Adrb), Non-selective Binding (AID 2283298). Put shortly: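 Rat cortical membranes incubated 1 h with beta-adrenergic radioligand and test chemical; bound ligand measured by filtration and scintillation counting. Screen at 25 uM duplicate, then concentration series with 50 uM maximum; loss of signal versus DMSO.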

Assay [17] concerns the target rat Adrenergic Receptor, Alpha 2 (Adra2), Non-selective Binding, Adra2a (gene 25083) (UniProt P22909). Kind of assay: NVS_GPCR_rAdra2_NonSelective: NovaScreen (NVS) G Protein-Coupled Receptor Assay for rat Adrenergic Receptor, Alpha 2 (Adra2), Non-selective Binding (AID 2283299). An outline of the steps:
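Filter-based scintillation counting of radioligand binding to rat cortical membrane receptors, measured 1.25 hours post-dosing; loss of signal versus DMSO indicates displacement. Initial single-concentration duplicate at 25 uM, then concentration series.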

For assay [18], the target named is rat Corticotropin Releasing Factor Receptor (CRF), Crhr1 (gene 58959) (UniProt P35353). Put plainly: NVS_GPCR_rCRF: NovaScreen (NVS) G Protein-Coupled Receptor Assay for rat Corticotropin Releasing Factor Receptor (CRF) (AID 2283300). Put shortly: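 Single-concentration (25 uM, duplicate) radioligand binding on rat cortical membrane preparations, counted by scintillation after 2 h. Activity scored as signal loss relative to DMSO negative control.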

Assay [19] relates to 5-hydroxytryptamine receptor 2C (pig). Kind of assay: NVS_GPCR_p5HT2C: NovaScreen (NVS) G Protein-Coupled Receptor Assay for pig Serotonin, 5-Hydroxytryptamine Receptor 2C (5HT2C) (AID 2283288). An outline of the steps:
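Radioligand displacement on membranes from pig choroid plexus, detected by filter scintillation counting after 1 h. Tested first at a single 25 uM in duplicate, then in concentration-response for actives; DMSO served as baseline.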

Sequence of rat Serotonin, 5-Hydroxytryptamine Receptor 1 (5HT1), Non-Selective Binding, Htr1a (gene 24473) (P19327 whole entry, looked up): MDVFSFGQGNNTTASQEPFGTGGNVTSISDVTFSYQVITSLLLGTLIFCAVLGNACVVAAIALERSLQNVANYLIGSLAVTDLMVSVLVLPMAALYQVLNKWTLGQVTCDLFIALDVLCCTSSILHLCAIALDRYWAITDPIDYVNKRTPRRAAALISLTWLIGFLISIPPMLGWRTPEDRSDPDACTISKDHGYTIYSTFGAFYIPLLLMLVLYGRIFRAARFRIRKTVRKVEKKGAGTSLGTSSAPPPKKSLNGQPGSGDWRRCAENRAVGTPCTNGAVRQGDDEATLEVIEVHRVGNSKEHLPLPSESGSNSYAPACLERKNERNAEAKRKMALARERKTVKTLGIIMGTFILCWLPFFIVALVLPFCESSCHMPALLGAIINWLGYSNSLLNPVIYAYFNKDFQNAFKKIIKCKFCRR
Sequence of human Thromboxane A2 Receptor (TXA2), TBXA2R (gene 6915) (P21731 whole entry, looked up): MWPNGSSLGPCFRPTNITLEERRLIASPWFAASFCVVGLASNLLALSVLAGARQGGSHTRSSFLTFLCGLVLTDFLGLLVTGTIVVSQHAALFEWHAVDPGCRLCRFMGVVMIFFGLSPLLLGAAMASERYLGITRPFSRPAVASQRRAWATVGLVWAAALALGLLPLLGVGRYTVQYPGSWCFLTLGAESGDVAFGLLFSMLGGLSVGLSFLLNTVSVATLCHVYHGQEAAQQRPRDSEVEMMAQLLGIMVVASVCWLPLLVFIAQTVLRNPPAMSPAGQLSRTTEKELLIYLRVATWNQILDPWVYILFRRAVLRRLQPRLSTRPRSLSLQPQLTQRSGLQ
Sequence of rat Adrenergic, Alpha 1, Non-selective Receptor (Adra1), Adra1a (gene 29412) (P43140 whole entry, looked up): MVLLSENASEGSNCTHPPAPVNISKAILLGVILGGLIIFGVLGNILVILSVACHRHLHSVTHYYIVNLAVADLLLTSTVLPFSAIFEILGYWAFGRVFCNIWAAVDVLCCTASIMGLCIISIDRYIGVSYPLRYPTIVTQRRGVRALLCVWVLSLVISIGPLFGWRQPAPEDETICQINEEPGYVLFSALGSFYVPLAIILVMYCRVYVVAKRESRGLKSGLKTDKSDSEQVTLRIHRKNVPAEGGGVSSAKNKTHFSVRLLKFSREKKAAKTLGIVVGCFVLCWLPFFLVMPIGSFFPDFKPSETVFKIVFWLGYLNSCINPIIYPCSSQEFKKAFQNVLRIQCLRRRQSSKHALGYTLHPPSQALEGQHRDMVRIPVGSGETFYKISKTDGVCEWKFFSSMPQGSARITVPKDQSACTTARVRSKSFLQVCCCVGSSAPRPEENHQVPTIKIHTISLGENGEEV
Sequence of human Opioid Receptor Mu (Opiate Mu), OPRM1 (gene 4988) (P35372 whole entry, looked up): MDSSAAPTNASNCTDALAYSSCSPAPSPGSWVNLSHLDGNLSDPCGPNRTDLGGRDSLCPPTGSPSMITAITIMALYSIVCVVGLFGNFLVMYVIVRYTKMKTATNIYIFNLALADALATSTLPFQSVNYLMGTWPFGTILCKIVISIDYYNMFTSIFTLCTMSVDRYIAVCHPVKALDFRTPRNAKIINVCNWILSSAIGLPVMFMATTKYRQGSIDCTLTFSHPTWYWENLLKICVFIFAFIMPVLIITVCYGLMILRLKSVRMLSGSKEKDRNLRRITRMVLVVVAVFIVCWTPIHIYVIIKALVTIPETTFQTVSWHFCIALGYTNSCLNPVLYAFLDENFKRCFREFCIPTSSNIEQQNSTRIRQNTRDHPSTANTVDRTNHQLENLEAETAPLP
Sequence of rat Adrenergic Receptor, Alpha 2 (Adra2), Non-selective Binding, Adra2a (gene 25083) (P22909 whole entry, looked up): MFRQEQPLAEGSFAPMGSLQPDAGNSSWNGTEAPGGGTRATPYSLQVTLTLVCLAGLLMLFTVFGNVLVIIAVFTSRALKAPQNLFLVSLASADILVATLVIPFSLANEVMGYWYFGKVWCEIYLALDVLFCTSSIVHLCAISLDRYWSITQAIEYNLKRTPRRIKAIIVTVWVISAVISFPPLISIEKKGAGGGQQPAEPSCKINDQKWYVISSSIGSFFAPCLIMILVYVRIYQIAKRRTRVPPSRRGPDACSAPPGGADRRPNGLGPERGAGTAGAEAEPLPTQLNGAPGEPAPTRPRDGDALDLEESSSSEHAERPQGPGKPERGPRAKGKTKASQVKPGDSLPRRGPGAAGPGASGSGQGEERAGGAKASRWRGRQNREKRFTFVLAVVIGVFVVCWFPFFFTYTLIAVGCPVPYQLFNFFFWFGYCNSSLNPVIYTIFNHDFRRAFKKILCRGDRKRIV
Sequence of rat Serotonin, 5-Hydroxytryptamine Receptor (5HT), Non-Selective Binding, Htr1a (gene 24473) (P19327 whole entry, looked up): as the sequence (P19327 whole entry, looked up) above
Sequence of mouse Cholecystokinin, CCK2 Receptor (CCKB), Cckbr (gene 12426) (P56481 whole entry, looked up): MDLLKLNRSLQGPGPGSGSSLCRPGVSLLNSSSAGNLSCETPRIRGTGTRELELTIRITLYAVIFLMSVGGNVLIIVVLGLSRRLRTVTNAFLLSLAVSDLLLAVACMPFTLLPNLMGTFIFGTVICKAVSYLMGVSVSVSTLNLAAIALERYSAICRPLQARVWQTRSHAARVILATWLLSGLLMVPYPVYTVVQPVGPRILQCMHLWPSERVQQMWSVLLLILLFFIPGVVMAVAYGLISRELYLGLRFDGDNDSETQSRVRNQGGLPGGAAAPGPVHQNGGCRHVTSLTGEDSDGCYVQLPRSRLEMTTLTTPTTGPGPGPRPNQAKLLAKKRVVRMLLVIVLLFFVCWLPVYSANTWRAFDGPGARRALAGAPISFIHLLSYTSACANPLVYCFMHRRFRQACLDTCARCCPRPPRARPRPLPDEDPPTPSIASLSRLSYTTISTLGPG
Sequence of human Opioid Receptor Delta 1 (Opiate D1), OPRD1 (gene 4985) (P41143 whole entry, looked up): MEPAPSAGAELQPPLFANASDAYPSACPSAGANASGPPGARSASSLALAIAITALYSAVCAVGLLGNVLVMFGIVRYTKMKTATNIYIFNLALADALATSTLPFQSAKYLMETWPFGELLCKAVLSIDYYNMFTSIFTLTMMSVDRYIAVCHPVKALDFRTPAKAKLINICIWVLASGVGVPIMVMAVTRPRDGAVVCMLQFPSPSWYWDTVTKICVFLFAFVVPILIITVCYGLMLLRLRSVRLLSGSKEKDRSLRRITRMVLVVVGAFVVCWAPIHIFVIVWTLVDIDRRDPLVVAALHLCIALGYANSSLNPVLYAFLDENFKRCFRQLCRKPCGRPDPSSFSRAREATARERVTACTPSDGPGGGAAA
Sequence of human Orphanin, Opioid Related Nociceptin Receptor 1 (ORL1), OPRL1 (gene 4987) (P41146 whole entry, looked up): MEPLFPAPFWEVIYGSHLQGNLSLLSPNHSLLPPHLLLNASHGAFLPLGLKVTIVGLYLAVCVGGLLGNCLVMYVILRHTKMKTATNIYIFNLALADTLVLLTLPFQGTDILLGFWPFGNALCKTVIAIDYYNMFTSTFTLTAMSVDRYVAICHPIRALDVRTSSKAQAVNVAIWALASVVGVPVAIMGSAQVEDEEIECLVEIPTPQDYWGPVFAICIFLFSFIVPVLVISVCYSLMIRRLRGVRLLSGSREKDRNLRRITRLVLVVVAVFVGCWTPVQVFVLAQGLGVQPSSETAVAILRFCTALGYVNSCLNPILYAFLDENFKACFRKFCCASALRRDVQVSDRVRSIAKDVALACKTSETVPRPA
Sequence of rat Adrenergic Receptor, Beta (Adrb), Non-selective Binding, Adrb1 (gene 24925) (P18090 whole entry, looked up): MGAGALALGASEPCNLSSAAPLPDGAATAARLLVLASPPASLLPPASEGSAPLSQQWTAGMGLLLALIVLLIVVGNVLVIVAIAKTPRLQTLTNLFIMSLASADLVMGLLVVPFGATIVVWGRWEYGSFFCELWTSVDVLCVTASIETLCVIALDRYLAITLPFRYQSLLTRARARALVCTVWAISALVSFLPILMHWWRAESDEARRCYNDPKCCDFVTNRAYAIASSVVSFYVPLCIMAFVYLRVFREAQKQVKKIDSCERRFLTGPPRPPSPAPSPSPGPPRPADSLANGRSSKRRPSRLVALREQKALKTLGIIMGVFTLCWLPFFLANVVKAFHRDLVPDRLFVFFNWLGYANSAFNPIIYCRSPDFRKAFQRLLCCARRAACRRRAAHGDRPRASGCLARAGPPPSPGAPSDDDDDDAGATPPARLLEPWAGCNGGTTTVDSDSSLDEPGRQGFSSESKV
Sequence of guinea pig Serotonin, 5-Hydroxytryptamine Receptor 4 (5HT4), HTR4 (gene 100135548) (O70528 whole entry, looked up): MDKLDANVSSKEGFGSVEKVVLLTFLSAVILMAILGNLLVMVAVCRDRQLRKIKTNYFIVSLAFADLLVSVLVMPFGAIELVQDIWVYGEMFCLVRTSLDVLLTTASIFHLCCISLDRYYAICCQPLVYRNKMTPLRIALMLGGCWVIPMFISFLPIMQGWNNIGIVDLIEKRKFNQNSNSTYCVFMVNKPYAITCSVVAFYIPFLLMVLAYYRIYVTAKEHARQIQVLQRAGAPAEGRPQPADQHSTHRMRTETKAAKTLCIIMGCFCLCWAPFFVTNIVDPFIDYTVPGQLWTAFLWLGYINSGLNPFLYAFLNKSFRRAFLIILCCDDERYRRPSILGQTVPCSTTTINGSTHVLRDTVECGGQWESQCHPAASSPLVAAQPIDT
Sequence of guinea pig Bradykinin Receptor B2 (BK2), BDKRB2 (gene 100135486) (O70526 whole entry, looked up): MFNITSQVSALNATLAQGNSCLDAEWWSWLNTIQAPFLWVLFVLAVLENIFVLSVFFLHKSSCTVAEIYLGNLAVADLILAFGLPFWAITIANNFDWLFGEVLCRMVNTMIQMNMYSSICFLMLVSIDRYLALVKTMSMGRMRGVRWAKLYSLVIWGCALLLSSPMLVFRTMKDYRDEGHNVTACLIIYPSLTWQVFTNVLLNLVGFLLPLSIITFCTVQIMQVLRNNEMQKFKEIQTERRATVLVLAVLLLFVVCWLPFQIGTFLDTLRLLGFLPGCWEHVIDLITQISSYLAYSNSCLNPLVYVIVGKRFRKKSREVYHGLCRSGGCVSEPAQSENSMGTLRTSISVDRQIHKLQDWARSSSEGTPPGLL

On to `COc1cc(-c2ccc(N)c(OC)c2)ccc1N`, for which the AC50 in assay [1] was 11.8 µM (active) and 12.6 µM (active). For the same molecule, in assay [2], the outcome was inactive.
On to `COP(=S)(OC)Oc1ccc(Sc2ccc(OP(=S)(OC)OC)cc2)cc1`, for which, in assay [3], the molecule was called inactive. In [4], the half-maximal activity concentration (AC50) was 25 µM (active).
As to `CCSC(C)CC1CC(=O)C(C(CC)=NOC/C=C/Cl)=C(O)C1` (stereo not given), in assay [4], the AC50 is 3.42 µM (active).
As to `O=C(OC1CCCCC1)c1ccccc1C(=O)OC1CCCCC1`, in assay [5], the call was inactive.
Take `Nc1ncc([N+](=O)[O-])s1`: the AC50 in [5] was 17.6 µM (active).
On to `O=C(O)C(F)(F)C(F)(F)C(F)(F)C(F)(F)C(F)(F)C(F)(F)C(F)(F)C(F)(F)C(F)(F)C(F)(F)F`, for which the AC50 in [6] is 10.7 µM (active); in assay [5] it was 12.4 µM (active). The outcome in assay [4] was inactive.
In the case of `C=C(C)C(=O)[O][Sn]([CH2]CCC)([CH2]CCC)[CH2]CCC`, the AC50 is 0.761 µM (active) in assay [6]; 5.96 µM (active) in assay [4]; 1.39 µM (active) in assay [7]; 0.281 µM (active) in assay [8]; 18 µM (active) in assay [1]; 6.61 µM (active) in assay [9]. Besides, the AC50 was 6.86 µM (active) in assay [2]; 0.653 µM (active) in assay [5]; 12 µM (active) in assay [10]; 2.88 µM (active) in assay [11]; 2.78 µM (active) in assay [12]; 13.8 µM (active) in assay [13]. Further, the AC50 in assay [14] was 13 µM (active); in assay [15], 4.59 µM (active); in [16], 20.5 µM (active); in [17], 3.25 µM (active). Further, in assay [18], the result was inactive.
For the molecule `O=[N+]([O-])c1ccc(O)c([N+](=O)[O-])c1`, the AC50 in assay [11] is 25 µM (active).
As to `CCCCCCCCC(=O)NCc1ccc(O)c(OC)c1`, the result in [4] was inactive.
The same measure, in the same setting: for `CCNc1nc(NC(C)(C)C)nc(SC)n1` the value was “inactive”.
Take `CCC(=O)C(CC(C)N(C)C)(c1ccccc1)c1ccccc1` (stereo not given): the molecule was called inactive in assay [1]. Further, the AC50 in assay [19] is 1.91 µM (active); in assay [2], 18.1 µM (active); in assay [13], 7.26 µM (active); in assay [17], 12 µM (active).
Consider `Clc1ccc(C2(Cn3cncn3)CC(Br)CO2)c(Cl)c1` (stereo not given), for which the result in [7] was inactive.
For the molecule `CC(C)(C)c1cc(O)ccc1O`, the molecule was classed as inactive in assay [5].
`C(=NC1CCCCC1)=NC1CCCCC1`: the AC50 in [4] is 2.87 µM (active).
`ClC1=C(Cl)[C@]2(Cl)[C@H]3[C@H]([C@H]4C=C[C@H]3C4)[C@@]1(Cl)C2(Cl)Cl`: the molecule was called inactive in [5].
Turning to `CCOP(=S)(OCC)SCSP(=S)(OCC)OCC`, the molecule was classed as inactive in [5].

In general, AC50 refers to the midpoint of the concentration-response curve, whichever way the signal moves.
